In PubChem BioAssay AID1117283 (Broad Institute, 2014):
Potency and affinity values are given separately. The source made the active and inactive calls.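 Rule for the calls: active = fluorescent signal decreased by at least 40%; inconclusive = no clear call, values can overlap the other calls; inactive = the rest, including activity opposite to the expected direction.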

Experiment: inhibition of fibronectin matrix deposition – AH1F cells, Alexa488-fibronectin fluorescence, cherry-pick, set 2, dose response (AID 1117283);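 note: AH1F fibroblasts given Alexa488-labelled fibronectin at 24 nM final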
Settings: AH1F fibroblasts, overnight; series mostly up to 35 µM
For `C[C@@H]1CN([C@H](C)CO)C(=O)c2cc(NC(=O)CCCN(C)C)ccc2O[C@@H]1CN(C)Cc1ccc(-c2ccccc2)cc1`, the outcome was “inactive”.
For `C[C@H]1CN([C@@H](C)CO)C(=O)c2cc(-c3ccccc3)cnc2O[C@@H]1CN(C)C(=O)c1cccc(F)c1`, the outcome was “inactive”.
With `O=C(Nc1ccccc1F)N1C[C@@H]2[C@H](c3ccccc31)[C@@H](CO)N2C(=O)C1CC1` the outcome was “inactive”.
With `CO[C@@H]1CN(C)C(=O)c2ccc(NC(=O)c3ccc(-c4ccccc4)cc3)cc2OC[C@H](C)NC[C@H]1C` the outcome was “inactive”.
In the case of `COc1cccc(-c2ccc3c(c2)[C@H]2[C@H](CCN2S(=O)(=O)c2cccc(OC)c2)[C@H](CO)N3)c1`, the outcome is reported as “inactive”.
For `Cc1ccc(S(=O)(=O)N2CC[C@@H]3[C@@H](CO)Nc4ccc(-c5cccc(C(=O)N(C)C)c5)cc4[C@@H]32)cc1`, the outcome was “inactive”.
For `C[C@@H]1CN([C@@H](C)CO)C(=O)c2cc(NC(=O)CCCN(C)C)ccc2O[C@@H]1CN(C)Cc1ccc(-c2ccccc2)cc1`, the outcome was “inactive”.
With `C[C@H](CO)N1C[C@H](C)[C@@H](CN(C)C(=O)Nc2cccc3ccccc23)Oc2c(NC(=O)Nc3ccc(C(F)(F)F)cc3)cccc2C1=O` the outcome was “inactive”.
With `CO[C@@H]1CN(C)C(=O)c2cc(NC(=O)Nc3cc(Cl)cc(Cl)c3)ccc2OC[C@H](C)NC[C@@H]1C` the outcome was “inactive”.
In the case of `CCOC(=O)c1cnc(SCc2nc(N)nc(Nc3ccc(OC)cc3)n2)nc1N`, the outcome is reported as “inactive”.
With `C[C@@H]1CN([C@H](C)CO)C(=O)c2cc(-c3ccccc3)cnc2O[C@H]1CN(C)Cc1ccccc1` the outcome was “inactive”.
With `COc1cccc(-c2ccc3c(c2)[C@H]2[C@H](CCN2S(=O)(=O)c2cccc(OC)c2)[C@@H](CO)N3)c1` the outcome was “inactive”.
For `C[C@H](CO)N1C[C@H](C)[C@H](CN(C)C)Oc2cc(C#C[C@@H](C)O)ccc2S1(=O)=O`, the outcome was “inactive”.
With `COC(=O)C[C@H]1CC[C@H]2[C@H](COc3ccc(NC(=O)Cc4cccs4)cc3C(=O)N2C)O1` the outcome was “inactive”.
In the case of `N#Cc1ccc(-c2ccc3c(c2)[C@@H]2[C@@H](CCN2S(=O)(=O)c2ccccc2F)[C@H](CO)N3)cc1`, the outcome is reported as “inactive”.
In the case of `CS(=O)(=O)N1CCN(c2ccc(NC(=O)c3ccc([N+](=O)[O-])o3)cc2)CC1`, the outcome is reported as “inactive”.
With `COc1ccccc1CC(=O)OC(C)C(=O)Nc1ccc(S(=O)(=O)N2CCCCC2)cc1` (configuration not stated) the outcome was “inactive”.
For `COC(=O)C[C@H]1CC[C@H]2[C@@H](COc3ccc(NC(=O)Cc4cccs4)cc3C(=O)N2C)O1`, the outcome was “inactive”.
In the case of `CC(C)(C)[S@@](=O)N1Cc2cc(C(=O)NCc3ccccc3F)nc(-c3cccc(-c4ccncc4)c3)c2[C@H]1CCO`, the outcome is reported as “inactive”.
With `Cc1ccc(S(=O)(=O)N2CC[C@@H]3[C@H]2c2cc(-c4cccc(C(=O)N(C)C)c4)ccc2N[C@@H]3CO)cc1` the outcome was “inactive”.
In the case of `O=C(Nc1ccccc1F)N1C[C@H]2[C@@H](c3ccccc31)[C@@H](CO)N2C(=O)C1CC1`, the outcome is reported as “inactive”.
For `C[C@@H]1CN([C@H](C)CO)C(=O)c2cc(NC(=O)C3CCCCC3)ccc2O[C@@H]1CN(C)Cc1ccc(-c2ccccc2)cc1`, the outcome was “inactive”.
In the case of `CO[C@H]1CN(C)C(=O)c2cc(NC(=O)Nc3cc(Cl)cc(Cl)c3)ccc2OC[C@@H](C)NC[C@H]1C`, the outcome is reported as “inactive”.
In the case of `C[C@H]1CN([C@@H](C)CO)C(=O)c2cccc(NC(=O)Nc3ccc(C(F)(F)F)cc3)c2O[C@H]1CN(C)C(=O)Nc1cccc2ccccc12`, the outcome is reported as “inactive”.
For `N#C[C@@H]1[C@@H](c2ccccc2C2=CCCCC2)[C@H](CO)N1S(=O)(=O)c1ccccc1`, the outcome was “inactive”.
In the case of `COc1ccc(C)cc1N(CC(=O)Nc1cccc(N(C)S(C)(=O)=O)c1)S(C)(=O)=O`, the outcome is reported as “inactive”.
In the case of `Cc1ccc(NC(=O)COC(=O)c2cc(Cl)ccc2[N+](=O)[O-])c(C)c1`, the outcome is reported as “inactive”.
With `O=C(Nc1ccccc1F)N1C[C@H]2[C@@H](c3ccccc31)[C@H](CO)N2C(=O)C1CC1` the outcome was “inactive”.
With `CC(C)(C)[S@@](=O)N1Cc2cc(C(=O)NCc3ccccc3F)nc(-c3cccc(-c4cncnc4)c3)c2[C@H]1CCO` the outcome was “inactive”.
With `C[C@@H]1CN([C@@H](C)CO)C(=O)c2cc(NC(=O)C3CCCCC3)ccc2O[C@H]1CN(C)Cc1ccc(-c2ccccc2)cc1` the outcome was “inactive”.
In the case of `N#Cc1ccc(-c2ccc3c(c2)[C@H]2[C@H](CCN2S(=O)(=O)c2cccc(F)c2)[C@H](CO)N3)cc1`, the outcome is reported as “inactive”.
With `C[C@H](CO)N1C[C@H](C)[C@@H](CN(C)Cc2ccc(-c3ccccc3)cc2)Oc2ccc(NC(=O)CCCN(C)C)cc2C1=O` the outcome was “inactive”.
